Most compounds without a hit are left out; they make up all but 2% or so of the library.
PGE2 EP2 inh: blocks the human prostaglandin E2 receptor EP2 | 0.52% of 260,000 active | C6 glioma cells expressing human EP2, cAMP TR-FRET; cells stimulated with saturating PGE2 | inhibition, % at 25 µM | P43116;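 active = percent inhibition above 40 after rounding to a whole number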;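 also: rat C6 glioma host cells with rolipram phosphodiesterase inhibitor present; the protocol text gives 20 µM as final concentration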
S1P4 antagonist: antagonists of human S1P4 receptor. inhibition, % at 4.98 µM. O95977. 0.26% of 220,000 active. S1P4-expressing cells, antagonist mode, reporter read-out. AID 1510; in the data active = inhibition above about 29%
S1P4 agonist: human S1P4 receptor agonism; S1P4-expressing cell line, agonist reporter assay; activation, % at 4.98 µM; 0.35% of 220,000 active; O95977; in the data active = activation above about 11%
EP2 mod: EP2 receptor (human) modulation | P43116 | induction, % at 25 µM | EP2-expressing cells, cAMP HTRF FRET, PGE2 co-stimulation | 0.83% of 260,000 active | AID 940;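 active = compounds whose cAMP rise, as percent of the full-agonist control response, exceeds 60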;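 also: rat C6 glioma line stably carrying human EP2 under a CMV promoter; the protocol text gives 20 µM as final concentration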
S1P3 antag-1: antagonists of human S1P3 receptor; 0.27% of 170,000 active; CHO S1P3 NFAT-BLA reporter, FRET fluorescence, antagonist mode; AID 485; inhibition, % at 4.98 µM;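 active = inhibition above the plate cutoff, the mean inhibition of test wells on that plate plus 3 SD, cut at about 28% in these data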;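 also: cells challenged with S1P at its EC80 of 0.8 µM; blue over green emission ratio from cleaved BLA substrate after 4 h stimulation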
Target sequence (Q99500 whole entry, looked up): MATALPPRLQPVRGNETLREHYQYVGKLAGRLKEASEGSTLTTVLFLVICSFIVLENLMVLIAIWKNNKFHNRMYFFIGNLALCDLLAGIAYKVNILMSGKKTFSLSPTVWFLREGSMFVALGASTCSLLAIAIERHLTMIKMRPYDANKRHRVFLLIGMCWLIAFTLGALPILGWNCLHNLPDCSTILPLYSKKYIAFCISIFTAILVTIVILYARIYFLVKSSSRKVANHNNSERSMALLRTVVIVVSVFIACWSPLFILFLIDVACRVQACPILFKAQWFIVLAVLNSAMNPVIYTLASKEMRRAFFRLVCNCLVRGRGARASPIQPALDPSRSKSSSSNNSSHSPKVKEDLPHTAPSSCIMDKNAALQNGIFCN
S1P3 antag-2: confirmation of human S1P3 receptor antagonists | shares compounds with S1P3 antag-1 | CHO S1P3 NFAT-BLA reporter, FRET, antagonist mode | inhibition, % at 4.98 µM | 30% of 240 active | AID 1429;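 active = inhibition above the hit threshold that was computed for the earlier primary screen, cut at about 30% in these data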
EP2 cAMP induct: human EP2 receptor cAMP induction, negative in counter-screens | shares compounds with EP2 mod | C6 glioma EP2 cells, cAMP HTRF induction; plus low (about EC15) PGE2 agonist | calls only at 20 µM (by protocol) | 47% of 1,300 active | AID 1080;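 active = cAMP induction above 50% in the main assay while under 30% in all four parallel counter assays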;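 also: rat C6 glioma cells stably expressing human EP2 receptor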
S1P4 antag conf: confirmation of human S1P4 receptor antagonists. S1P4-expressing cell line, antagonist mode, reporter read-out. 71% of 520 active. inhibition, % at 4.98 µM. shares compounds with S1P4 antagonist; in the data active = inhibition above about 30%
Each line names hits and unclear results; the compound was inactive in the other large screens (follow-up assays come after a bar, where shown).

Cc1nc(CC(=O)N(CCN(C)C)Cc2ccccc2F)cs1	none (no result: S1P4 antagonist, S1P4 agonist, S1P3 antag-1)
O=C(CN1C2CCC1CC(O)(c1cccnc1)C2)OC1CCCCC1 (stereo not given)	none (no result: S1P4 antagonist, S1P4 agonist, S1P3 antag-1)
Cc1ccc(S(=O)ON2CCC(C(=O)O)(c3ccccc3)CC2)cc1 (stereo not given)	PGE2 EP2 inh 44.9 (no result: S1P4 antagonist, S1P4 agonist, S1P3 antag-1)
COc1ccc(CN2CCN(C(=O)COc3ccc(C)cc3)CC2)cc1OC	none (no result: S1P4 antagonist, S1P4 agonist, S1P3 antag-1)
C[C@H](N)[C@H](O)c1ccc(O)c(O)c1	EP2 mod 74.4 (no result: S1P4 antagonist, S1P4 agonist, S1P3 antag-1) | EP2 cAMP induct inactive
CCOc1ccc(-c2c(C)n(-c3ccc(OCC)cc3)c3[n+]2CCCCC3)cc1	S1P3 antag-1 39.5 | S1P3 antag-2 inactive
CC(=O)N1CCCc2cc(C(O)CN3CC=C(c4ccccc4)CC3)ccc21 (stereo not given)	none (no result: S1P4 antagonist, S1P4 agonist, S1P3 antag-1)
CCCC(=O)N(C)C1=Nc2ccc(Cl)cc2C(c2ccccc2)=[N+]([O-])C1	none
CC12CCC(=O)C=C1CCC1C2CCC2(C)C(O)CCC12 (stereo not given)	none
O=C(O)[C@@H](O)[C@@H](O)[C@@H]1[O][Sb][O][C@@H]1CO	PGE2 EP2 inh 51.0 (no result: S1P4 antagonist, S1P4 agonist, S1P3 antag-1)
OCC[n+]1c2ccccc2nc2ccc(N3CCOCC3)cc21	PGE2 EP2 inh 100.8
C[C@@H](Cc1ccc(Cl)cc1Cl)NO	none (no result: S1P4 antagonist, S1P4 agonist, S1P3 antag-1)
COc1cc(OC)c(OC)cc1CNCCc1ccc(OC)c(OC)c1	EP2 mod 67.3 | EP2 cAMP induct inactive
C[C@@]12CC[C@@H]3[C@H](CCC4=CC(=O)CC[C@H]43)[C@H]1CC[C@H]2OC1(O)C(=O)c2ccccc2C1=O	PGE2 EP2 inh 64.2 (no result: S1P4 antagonist, S1P4 agonist, S1P3 antag-1)
CC1CCN(C2CCNCC2)CC1	none (no result: S1P4 antagonist, S1P4 agonist, S1P3 antag-1)
CCOC(=O)c1cn2nc(OP(=S)(OCC)OCC)cc2nc1C	none
CC(C)(C)C(=O)c1cn(Cc2ccc(C#N)cc2)c2ccccc12	none (no result: S1P4 antagonist, S1P4 agonist, S1P3 antag-1)
CN(CCC(=O)O)C1=Nc2ccc(Cl)cc2C(c2ccccc2)=[N+]([O-])C1	PGE2 EP2 inh 49.8 (no result: S1P4 antagonist, S1P4 agonist, S1P3 antag-1)
C[C@H]1C[C@@H](C)C(=O)[C@@H]([C@H](O)CC2CC(=O)NC(=O)C2)C1	S1P3 antag-1 83.8 | S1P3 antag-2 81.6
Cc1cccc(NP(=O)(Oc2ccccc2F)Oc2ccccc2F)c1C	EP2 mod 64.8
O=C(C1CC1)N1CCCc2cc(C(O)CN3CC=C(c4ccc(F)cc4)CC3)ccc21 (stereo not given)	none (no result: S1P4 antagonist, S1P4 agonist, S1P3 antag-1)
CCC(C)N1CCN(Cc2cc(OC)c(OC)cc2OC)CC1 (stereo not given)	none (no result: S1P4 antagonist, S1P4 agonist, S1P3 antag-1)
CCCCCCCCCc1ccc(O)cc1	none (no result: S1P4 antagonist, S1P4 agonist, S1P3 antag-1) | EP2 cAMP induct inactive
Clc1ccccc1C1NCc2ccccc2-n2cccc21 (stereo not given)	EP2 mod 68.5 | EP2 cAMP induct active
CCOc1cccc(C2NCc3ccccc3-n3cccc32)c1O (stereo not given)	none
COc1cccc(C2(O)CCN(CCNC(=O)c3c(C)noc3C)CC2)c1	none (no result: S1P4 antagonist, S1P4 agonist, S1P3 antag-1)
CCOCc1cc(CN2C3CCC2CC(O)(c2ccccc2F)C3)ccc1OC (stereo not given)	none (no result: S1P4 antagonist, S1P4 agonist, S1P3 antag-1)
O=C(COC(=O)Cc1ccccc1)Nc1ccc(Cl)cn1	S1P3 antag-1 35.5 | S1P3 antag-2 inactive
Cc1nonc1CC(=O)N(CCN(C)C)Cc1ccccc1F	none (no result: S1P4 antagonist, S1P4 agonist, S1P3 antag-1)
CC(C)c1nccn1Cc1ccc(Cl)cc1Cl	EP2 mod 106.0 (no result: S1P4 antagonist, S1P4 agonist, S1P3 antag-1) | EP2 cAMP induct inactive
CC(N)[C@H](O)c1ccc(O)c(O)c1 (stereo not given in full)	none (no result: S1P4 antagonist, S1P4 agonist, S1P3 antag-1)
Cn1c(O)c(C=Nc2ccccc2Sc2ccccc2)c(=O)n(C)c1=O	EP2 mod 61.1
CN[C@H]1C[C@H]2O[C@@](C)([C@H]1OC)n1c3ccccc3c3c4c(c5c6ccccc6n2c5c31)C(=O)NC4	S1P4 antagonist 105.5, S1P3 antag-1 109.3 | S1P3 antag-2 121.4 | S1P4 antag conf 117.3
OC12CCCCC1CN(Cc1ccc3ncccc3c1)CC2 (stereo not given)	none (no result: S1P4 antagonist, S1P4 agonist, S1P3 antag-1)
Cc1ccc(NP(=O)(Oc2ccccc2F)Oc2ccccc2F)cc1	none (no result: S1P3 antag-1)
CCOP(=S)(OCC)Oc1nc(Cl)c(Cl)cc1Cl	EP2 mod 68.2 (no result: S1P4 antagonist, S1P4 agonist, S1P3 antag-1) | EP2 cAMP induct active
CCOc1ccc(-n2c(-c3ccoc3)nc3ccccc3c2=O)cc1	none (no result: S1P3 antag-1)
